Results on 40 compounds are retold here after the supplement of paper PMC9023506.

Structures can show the parent of a compound that is named as a salt.

The subject of the experiment is Danio rerio larvae (5 dpf). Nature of the experiment: optomotor response to red moving lines, difference vs DMSO (percentage points (treated minus DMSO)); higher = more of the behaviour than the DMSO vehicle control. The conditions noted are these: 10 µM; exposure time: 3 h pre-incubation + 3 h imaging. The method, then:
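5-dpf wild-type zebrafish larvae were imaged in 96-well plates. They were treated with 190 Tocris FDA-approved drugs at 10 µM (1 µl/ml DMSO) for 3 h before and 3 h during imaging at 28.5 °C, 48 larvae per drug. Automated image analysis gave % time moving and optomotor responses. Values are drug group mean minus DMSO vehicle mean (n=844), in percentage points, for 10 behaviours.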
On to `OC(c1cc(C(F)(F)F)nc2c(C(F)(F)F)cccc12)C1CCCCN1` (stereo not given) [Mefloquine hydrochloride], for which the “optomotor response to red moving lines” value amounted to 8.36.

With `CCOC(=O)[C@H](CCc1ccccc1)N[C@@H](C)C(=O)N1[C@H](C(=O)O)C[C@@H]2CCC[C@@H]21` [Ramipril], the “optomotor response to red moving lines” value is -1.65.

Turning to `CCN(Cc1ccncc1)C(=O)C(CO)c1ccccc1` (stereo not given) [Tropicamide], the “optomotor response to red moving lines” value was 1.4.

Regarding `NS(=O)(=O)c1cc2c(cc1Cl)NC(C1CC3C=CC1C3)NS2(=O)=O` (stereo not given) [Cyclothiazide], the “optomotor response to red moving lines” value is -6.66.

As for `CC(=O)Nc1ccc(O)cc1` [Acetaminophen], the “optomotor response to red moving lines” value is -2.99.

As for `COc1ccccc1OCC(O)CN1CCN(CC(=O)Nc2c(C)cccc2C)CC1` (stereo not given) [Ranolazine dihydrochloride], the “optomotor response to red moving lines” value came to 9.27.

On to `O=C(c1ccc(OCCN2CCCCC2)cc1)c1c(-c2ccc(O)cc2)sc2cc(O)ccc12` [Raloxifene hydrochloride], for which the “optomotor response to red moving lines” value was found to be 3.63.

For `C[C@H](Cc1cc2c(c(C(N)=O)c1)N(CCCO)CC2)NCCOc1ccccc1OCC(F)(F)F` [Silodosin], the “optomotor response to red moving lines” value was 6.25.

Turning to `CNCc1ccc(-c2[nH]c3cc(F)cc4c3c2CCNC4=O)cc1` [Rucaparib camsylate], the “optomotor response to red moving lines” value is 2.5.

As for `Cc1c(-c2ccc(O)cc2)n(Cc2ccc(OCCN3CCCCCC3)cc2)c2ccc(O)cc12` [Bazedoxifene acetate], the “optomotor response to red moving lines” value was 9.09.

`CCC(C)(C)C(=O)O[C@H]1C[C@@H](C)C=C2C=C[C@H](C)[C@H](CC[C@@H]3C[C@@H](O)CC(=O)O3)[C@H]21` [Simvastatin]: the “optomotor response to red moving lines” value was -5.54.

In the case of `CCOC(=O)C1=C(C)NC(C)=C(C(=O)OC)C1c1cccc(Cl)c1Cl` (stereo not given) [Felodipine], the “optomotor response to red moving lines” value worked out at 4.89.

As to `CCCCc1nc(Cl)c(CO)n1Cc1ccc(-c2ccccc2-c2nnn[nH]2)cc1` [Losartan potassium], the “optomotor response to red moving lines” value is -6.11.

On to `Cn1nnc2c(C(N)=O)ncn2c1=O` [Temozolomide], for which the “optomotor response to red moving lines” value is 2.24.

In the case of `COc1cc(N)c(Cl)cc1C(=O)NC1CCN(CCCOc2ccc(F)cc2)CC1OC` (stereo not given) [Cisapride], the “optomotor response to red moving lines” value was -3.64.

As to `CC(=O)O[C@H]1C(=O)[C@@]2(C)[C@H]([C@H](OC(=O)c3ccccc3)[C@]3(O)C[C@H](OC(=O)[C@H](O)[C@@H](NC(=O)c4ccccc4)c4ccccc4)C(C)=C1C3(C)C)[C@]1(OC(C)=O)CO[C@@H]1C[C@@H]2O` [Taxol], the “optomotor response to red moving lines” value was determined as 6.51.

For the compound `CC(C)c1nc(CN(C)C(=O)N[C@H](C(=O)N[C@@H](Cc2ccccc2)C[C@H](O)[C@H](Cc2ccccc2)NC(=O)OCc2cncs2)C(C)C)cs1` [Ritonavir], the “optomotor response to red moving lines” value was -2.77.

Turning to `C[C@H]1O[C@H](O[C@H]2[C@H](O)[C@@H](O)[C@@H](O[C@H]3[C@H](O)[C@@H](O)C(O)O[C@@H]3CO)O[C@@H]2CO)[C@H](O)[C@@H](O)[C@@H]1N[C@H]1C=C(CO)[C@@H](O)[C@H](O)[C@H]1O` (stereo not given in full) [Acarbose], the “optomotor response to red moving lines” value was 6.

Regarding `Clc1ccc(COC(Cn2ccnc2)c2ccc(Cl)cc2Cl)c(Cl)c1` (stereo not given) [Miconazole nitrate], the “optomotor response to red moving lines” value was -8.36.

`COc1ccc([C@@H]2Sc3ccccc3N(CCN(C)C)C(=O)[C@@H]2OC(C)=O)cc1` [Diltiazem hydrochloride]: the “optomotor response to red moving lines” value was -1.99.

Consider `CCOc1nc2cccc(C(=O)O)c2n1Cc1ccc(-c2ccccc2-c2noc(=O)[nH]2)cc1` [Azilsartan], for which the “optomotor response to red moving lines” value is -3.43.

Regarding `Clc1ccccc1C(c1ccccc1)(c1ccccc1)n1ccnc1` [Clotrimazole], the “optomotor response to red moving lines” value came to 26.3.

On to `COc1ccc(C[C@@H](C)NC[C@H](O)c2ccc(O)c(NC=O)c2)cc1` [Arformoterol tartrate], for which the “optomotor response to red moving lines” value is -7.51.

As to `CC(C)(C(=O)O)c1ccc(C(O)CCCN2CCC(C(O)(c3ccccc3)c3ccccc3)CC2)cc1` (stereo not given) [Fexofenadine hydrochloride], the “optomotor response to red moving lines” value was determined as 3.62.

Take `OCCN1C[C@H](O)[C@@H](O)[C@H](O)[C@H]1CO` [Miglitol]: the “optomotor response to red moving lines” value came out at 9.81.

Regarding `C[C@@H](O[C@H]1OCCN(Cc2n[nH]c(=O)[nH]2)[C@H]1c1ccc(F)cc1)c1cc(C(F)(F)F)cc(C(F)(F)F)c1` [Aprepitant], the “optomotor response to red moving lines” value is -4.19.

Consider `Brc1c(NC2=NCCN2)ccc2nccnc12`, for which the “optomotor response to red moving lines” value was found to be 17.8.

As to `CN1CCN2c3ncccc3Cc3ccccc3C2C1` (stereo not given) [Mirtazapine], the “optomotor response to red moving lines” value was -3.88.

In the case of `CC[C@H](C)C(=O)O[C@H]1C[C@@H](C)C=C2C=C[C@H](C)[C@H](CC[C@@H]3C[C@@H](O)CC(=O)O3)[C@H]21` [Lovastatin], the “optomotor response to red moving lines” value is -6.33.

With `CC(CCc1ccc(O)cc1)NCCc1ccc(O)c(O)c1` (stereo not given) [Dobutamine hydrochloride], the “optomotor response to red moving lines” value amounted to 5.06.

With `CN1CC2c3ccccc3Oc3ccc(Cl)cc3C2C1` (stereo not given) [Asenapine maleate], the “optomotor response to red moving lines” value is -5.48.

With `COc1cc2ncnc(Nc3ccc(F)c(Cl)c3)c2cc1OCCCN1CCOCC1` [Iressa], the “optomotor response to red moving lines” value stood at 1.01.

For the compound `C#C[C@]1(O)CC[C@H]2[C@@H]3CCC4=CC(=O)CC[C@@H]4[C@H]3CC[C@@]21CC` [Levonorgestrel], the “optomotor response to red moving lines” value is 4.27.

On to `Nc1nc(F)nc2c1ncn2[C@@H]1O[C@H](CO)[C@@H](O)[C@@H]1O` [Fludarabine], for which the “optomotor response to red moving lines” value is -10.8.

As for `Nc1ccn([C@@H]2O[C@H](CO)[C@@H](O)C2(F)F)c(=O)n1` [Gemcitabine hydrochloride], the “optomotor response to red moving lines” value turned out to be 12.3.

For `Nc1ncn([C@H]2C[C@H](O)[C@@H](CO)O2)c(=O)n1` [Decitabine], the “optomotor response to red moving lines” value was -3.68.

With `CN(C)CC/C=C1/c2ccccc2COc2ccc(CC(=O)O)cc21` [Olopatadine hydrochloride], the “optomotor response to red moving lines” value turned out to be 19.

Take `N[C@@H]1[C@H]2CN(c3nc4c(cc3F)c(=O)c(C(=O)O)cn4-c3ccc(F)cc3F)C[C@@H]12` [Trovafloxacin mesylate]: the “optomotor response to red moving lines” value came out at 4.89.

In the case of `O=C1CCc2cc(OCCCCc3nnnn3C3CCCCC3)ccc2N1` [Cilostazol], the “optomotor response to red moving lines” value was -8.76.

With `O=C1CCc2ccc(OCCCCN3CCN(c4cccc(Cl)c4Cl)CC3)cc2N1` [Aripiprazole], the “optomotor response to red moving lines” value was 6.21.
